In PubChem BioAssay AID488859 (Sanford-Burnham Center for Chemical Genomics, 2010):
Among all 1,400 compounds or so, about 970 (69%) were called active. Roughly 5% stayed inconclusive and do not appear here. Cut-off read from the data, not from the text of the source: active = inhibition above about 45%; inconclusive = no clear call, values can overlap the other calls; inactive = below that. The set was probably picked from earlier hits. The list is a sample of the results.

molecular target: Ubiquitin-conjugating enzyme E2 N (Homo sapiens) (UniProt P61088); assay: UBC13 polyubiquitination inhibitors, single-point retest, confirmation, biochemical, TR-FRET, single concentration (AID 488859); conditions: at 10 µM, stronger effect = higher value
Sequence (P61088 whole entry, looked up): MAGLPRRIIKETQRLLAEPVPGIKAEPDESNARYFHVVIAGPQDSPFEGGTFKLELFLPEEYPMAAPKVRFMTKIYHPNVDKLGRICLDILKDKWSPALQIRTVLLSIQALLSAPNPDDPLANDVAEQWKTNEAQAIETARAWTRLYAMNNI

inhibition, active:
CN(C)c1ccnc2sc3c(=O)n(Cc4ccccc4)cnc3c12 57.1%, O=S(=O)(c1ccc(NC(=S)NN=C(C2CC2)C2CC2)cc1)N1CCOCC1 60.4%, OCCNc1nc(Nc2ccc(Cl)c(Cl)c2)nc2ccccc12 92%, Cc1ccc(C(=O)N/C(=C/c2ccc(-c3cccc([N+](=O)[O-])c3)o2)C(=O)NCCCN(C)C)cc1 78%, COc1ccc(-n2nnnc2-c2nc3ccccc3s2)cc1 51.1%, COc1ccc(N(C(=O)c2snc(C(N)=O)c2N)C(C(=O)NC2CCCC2)c2ccco2)cc1OC (stereo unspecified) 96.8%, CC1CC(C)(C)n2c(O)c(N=NC(N)=S)c3cccc1c32 (stereo unspecified) 107%, COc1ccc(/C=N\NC(=O)c2sc(N)nc2C)cc1OC 110%, COc1ccc2sc(-c3ccccc3OC)c(-c3ccc(OCCN4CCCC4)cc3)c2c1 54.8%, COc1ccnc2c1c(=O)n(Cc1cccc(F)c1)c(=O)n2C 52.3%, CN(C)CCCN(C(=O)c1ccc(S(=O)(=O)N2CCCCCC2)cc1)c1nc2ccc(Br)cc2s1 107%, C#CCOCCOCCOCCNc1nc(N2CCN(C(=O)CCCCCCCCCCNC(=O)Cn3cc(CCCCCN)nn3)CC2)nc(N2CCN(C(=O)CCCCCCCCCCNC(=O)[C@H](CO)n3cc(CCCSC)nn3)CC2)n1 129%, CSCCC(NC(=O)c1ccc(Cl)cc1Cl)C(=O)NNC(=O)c1csc(N2CCOCC2)n1 (stereo unspecified) 55.6%, CN(C)CCCN(C(=O)c1ccc(S(=O)(=O)N2CCCCCC2)cc1)c1nc2cc3c(cc2s1)OCCO3 110%, CN1CCC(CN)(N2CCN(c3ccccc3)CC2)CC1 48.6%, Cc1ccc(-c2noc(CCC(=O)Nc3ccccc3N3CCN(C)CC3)n2)cc1 92.8%, Cc1ccc(NC(=O)c2cnc(SCC(=O)NCC3CCCO3)n(C)c2=O)cc1 (stereo unspecified) 95.9%, O=c1cc(CO)oc(C(Nc2cccc(C(F)(F)F)c2)c2ccccn2)c1O (stereo unspecified) 88.9%, C[C@@H](CN1CCC[C@H]1CN1C(N)=NC[C@@H]1Cc1ccccc1)N1C[C@@H](Cc2ccccc2)N(CCCC2CCCC2)C1=N 58.5%, O=c1c2c(nc3n1CCCCC3)sc1c(O)cccc12 104%, COc1cccc(N(C(=O)c2snc(C(N)=O)c2N)C(C(=O)NCC2CCCO2)c2c[nH]c3ccccc23)c1 (stereo unspecified) 57.9%, Cc1c(CN2CCC(CO)(CCOc3ccccc3)CC2)[nH]c2ccc(Cl)cc12 74%, CCCCN(CCCC)CCC(O)c1cc2c(Cl)cc(Cl)cc2c2cc(C(F)(F)F)ccc12 (stereo unspecified) 56.5%, NC(N)=Nc1nc(-c2ccccc2)c2cc(Cl)ccc2n1 79.9%, COc1ccc(C(CNC(=O)c2cccc(NS(=O)(=O)c3ccc(C)c(F)c3)c2)N2CCCC2)cc1 (stereo unspecified) 94.5%, O=C(CCCCCn1c(=O)[nH]c2ccccc2c1=O)NCCc1c[nH]c2ccccc12 67.3%, C#CCOCCOCCOCCNc1nc(N2CCN(C(=O)CCCCCCCCCCNC(=O)[C@H]([C@@H](C)CC)n3cc(CCCCN=C(N)N)nn3)CC2)nc(N2CCN(C(=O)CCCCCCCCCCNC(=O)[C@H](CO)n3cc(CCCSC)nn3)CC2)n1 121%, CCOc1ccc(N(C(=O)c2snc(C(N)=O)c2N)C(C(=O)NCC2CCCO2)c2c[nH]c3ccccc23)cc1 (stereo unspecified) 100%, CC(=O)NC(=S)NNC(=O)c1ccc(Br)cc1 89.8%, C#CCOCCOCCOCCNc1nc(N2CCN(C(=O)[C@H](CCCCN)n3cc([C@@H](N)C(C)CC)nn3)CC2)nc(N2CCN(C(=O)[C@H](Cc3ccc(O)cc3)n3cc([C@@H](N)C(C)CC)nn3)CC2)n1 (stereo partly specified) 105%, CCOc1ccc2nc(N(CCCN(C)C)C(=O)c3ccc(C(=O)c4ccccc4)cc3)sc2c1 111%, CCC(C(=O)NC1CCCC1)N(C(=O)c1snc(C(N)=O)c1N)c1ccc2c(c1)OCCO2 (stereo unspecified) 95%, CCN(CC(=O)NCc1cccs1)C(=O)c1cccc(S(=O)(=O)Nc2ccccc2OC)c1 106%, Cc1cccc(-n2cnc(C(=O)NNC(=S)Nc3ccccc3)c2)n1 107%, COc1ccccc1NC(=O)CSc1nnc(-c2ccoc2C)n1CCc1ccccc1 94.4%, Cc1cccc(-c2nc3ccc(C(=O)NCCN4CCN(C)CC4)cc3nc2-c2cccc(C)c2)c1 72.8%, C#CCOCCOCCOCCNc1nc(N2CCN(C(=O)C([C@@H](C)CC)n3cc(C(N)COC(=O)C(F)(F)F)nn3)CC2)nc(N2CCN(C(=O)[C@H](CCCCN)n3cc(C(N)CC(C)C)nn3)CC2)n1 (stereo partly specified) 103%

inhibition, inactive:
Cn1c(C(=O)NCCCN2CCN(c3cccc(Cl)c3)CC2)cc2c(=O)n(C)c3ccccc3c21 38.7%, CC(C)n1cnc2c(Nc3cccc(Cl)c3)nc(N(CCO)CCCO)nc21 30.6%, c1ccc(C[C@H]2CNCCN2CCC23CC4CC(CC(C4)C2)C3)cc1 42.5%, CCOC(=O)C1=C(c2ccccc2)O/C(=C(/C(=O)OC)C(F)(F)F)S1 42.4%, CCN1C(=NCc2ccc(OC)cc2)N[C@@H](CCc2ccccc2)[C@H](C(=O)NCc2ccc(OC)cc2)[C@H]1C 34.8%, CCN(CC)CCC(c1cc(OC)c(OC)c(OC)c1)c1c(OC)cc(OC)c2c(-c3ccccc3)cc(=O)oc12 (stereo unspecified) 35.1%, CCOC(=O)c1ccc(NC(=O)c2nc[nH]c2C(=O)NCc2ccccc2)cc1 25.1%, COC(=O)c1cc(-c2cccs2)nc2ccccc12 18.1%, CCCOc1ccc(Cl)cc1Nc1nc(NCCO)nc(N2CCCC2)n1 16.5%, CCOCCCNC(=O)c1cn(CC(C)C)c(=O)c2c1c1ccccc1n2C 37.9%, COc1ccc2sc(-c3ccc(S(C)(=O)=O)cc3)c(C#Cc3cncn3C)c2c1 29.5%, C#CCOCCOCCOCCNc1nc(N2CCN(C(=O)C(Cc3ccc(O)cc3)n3cc(C(N)CC(C)C)nn3)CC2)nc(N2CCN(C(=O)C(Cc3ccc(O)cc3)n3cc(C(N)C(C)CC)nn3)CC2)n1 (stereo unspecified) 23.8%, CN(C(=O)CN(CCO)CC(=O)N(C)C(C)(C)Cc1ccccc1)C(C)(C)Cc1ccccc1 44.3%, c1ccc2c(CCN3CCNC[C@H]3Cc3cccc4ccccc34)cccc2c1 44.3%
